Test results as given in PubChem BioAssay.
Calls of active or inactive are those of the source. Cut-off read from the data, not from the text of the source: active = fold change permeability below about 0.7 or above about 1.3; inactive = in between.

Test: modulators of brain endothelial barrier permeability, primary screen, cell-based, FITC-avidin fluorescence, HTS (AID 1963498); note: test concentration not given here
Details: actives lie on both sides

Fold change permeability, inactive:
Nc1ncnc2c1ncn2[C@@H]1O[C@H](COP(=O)(O)OP(=O)(O)OP(=O)(O)OP(=O)(O)OC[C@@H]2O[C@H](n3cnc4c(N)ncnc43)C(O)[C@@H]2O)[C@H](O)C1O (some centres undefined) 1
NCCOc1cc(C(=O)Nc2cc(OCCN)c3ccccc3n2)nc(C(=O)Nc2cc(OCCN)c3ccccc3n2)c1 0.9
NC(=O)c1cnccn1 0.9
COc1ccc2c(c1OC)C(=O)O[C@@H]2[C@H]1c2c(cc3c(c2OC)OCO3)CCN1C 1
COc1cc2ncnc(Nc3cccc(Br)c3)c2cc1OC 1.1
Cc1ccc(S(=O)(=O)Nc2ccccc2N2CCCCC2)s1 1
NC1(C(=O)O)CCc2cc(C(=O)O)ccc21 (centres undefined) 1.1
CN1Cc2c(N)cccc2C(c2ccccc2)C1 (centres undefined) 1
O=C(O)c1cccnc1Nc1cccc(C(F)(F)F)c1 0.9
CCCC1O[C@@H]2C[C@H]3[C@@H]4CCC5=CC(=O)C=C[C@]5(C)[C@H]4[C@@H](O)C[C@]3(C)[C@]2(C(=O)CO)O1 (some centres undefined) 1.1
CC(C)COCC(CN(Cc1ccccc1)c1ccccc1)N1CCCC1 (centres undefined) 1
NC(Cc1ccc(Cl)cc1)C(=O)O (centres undefined) 0.9
Nc1ccc(-c2ccc3ccccc3n2)cc1 1.1
Cc1cn[nH]c1 0.8
CCn1cc(C(=O)O)c(=O)c2cc3c(cc21)OCO3 1
N=C(N)c1ccc(OCCCCCOc2ccc(C(=N)N)cc2)cc1 1.1
OC(CCN1CCCCC1)(c1ccccc1)C1CCCCC1 (centres undefined) 0.8
O=C1c2c(O)ccc(O)c2C(=O)c2c(NCCNCCO)ccc(NCCNCCO)c21 0.8
O=C(O)C1=CCCNC1 1
O=C(O)c1cc([N+](=O)[O-])ccc1NCCCc1ccccc1 1
Nc1cc(Cl)c(NC2=NCCN2)c(Cl)c1 1
COc1cccc2c(NCc3ccccc3)nc(-n3c(N)nc4ccccc43)nc12 0.9
NCCCC(=O)O 0.8
NCCCNCCSP(=O)(O)O 0.9
COc1ccc2c(c1)c(CC(=O)O)c(C)n2Cc1ccc(Cl)cc1 1
Cn1c(=O)[nH]c2ncn(C)c2c1=O 1.1

Fold change permeability, active:
Cn1c(=O)c2c(nc(/C=C/c3cccc(Cl)c3)n2C)n(C)c1=O 1.6
COc1ccc(OCC2c3cc(OC)c(OC)cc3CCN2C(=O)c2cccc(Cl)c2)cc1 (centres undefined) 1.6
Nc1nc2c(cnn2CCc2ccccc2)c2nc(-c3ccco3)nn12 0.7
CCc1cccc2c3c([nH]c12)C(CC)(CC(=O)O)OCC3 (centres undefined) 1.3
O=C(O)COc1ccc(C(=O)c2cccs2)c(Cl)c1Cl 1.4
O=[N+]([O-])c1ccc2c(c1)S(=O)(=O)C=C2 2.1
Clc1ccc2nsnc2c1NC1=NCCN1 1.9
Cc1nc(N=Nc2ccc(C(=O)O)cc2)c(COP(=O)(O)O)c(C=O)c1O 0.7
CCCn1c(=O)c2[nH]c(C3CCCC3)nc2n(CCC)c1=O 1.5
c1ccc2c(c1)CCC[C@H]2Nc1nc2ccccc2[nH]1 1.3
CC(C)c1cccc(C(C)C)c1N1C(=O)c2ccc(O)cc2C1=O 1.6
CCN(Cc1cccnc1)C(=O)CN(c1ccc(OC)nc1)S(=O)(=O)c1ccccc1C 1.9
COc1ccc(S(=O)(=O)Nc2c(C)cc(C)cc2C)cc1 1.4
